# This is a sample that favours compounds with a hit; in the whole collection about 3.7% have one here.
# PfHsp90 yeast 2: reduces growth (ATP signal) of yeast expressing P. falciparum Hsp90 | S. cerevisiae expressing PfHsp90, BacTiter-Glo ATP, 48 h; yeast lacking PDR1 and PDR3 efflux regulators | inhibition, % at 9.4 µM | 0.32% of 310,000 active;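 active = every replicate shows inhibition above about 80%, whatever the replicate mean, limit read from the data; inconclusive = mean inhibition reaches the set limit but some replicate falls short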;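 note: 0% = DMSO neutral controls and 100% = 20 µM radicicol positive controls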
# NALP3 yeast inh: inhibitors of NALP3 inflammasome in yeast | Yeast reconstituted NLRP3/ASC/caspase-1, beta-gal luminescence, 24 h | inhibition, % at 10 µM | AID 2825 | 0.39% of 330,000 active;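 active = inhibition of 50% or more; inactive = inhibition below 50%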;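 note: plate controls were induced DMSO wells for no effect and uninduced yeast grown without galactose for full effect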
# tim23-1 inh: inhibits growth of tim23-1 mutant yeast | inhibition, % at 20 µM | S. cerevisiae tim23-1 growth, BacTiter-Glo luminescence, 24 h | AID 463212 | 1.3% of 330,000 active;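 active = growth inhibition of the mutant yeast at or above 50%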;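 note: temperature-sensitive mutant grown at 25 °C; plate controls were DMSO-treated mutant yeast for no effect and medium wells lacking yeast for full effect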
# TIM10 inh: TIM10 yeast growth inhibition. 1.4% of 330,000 active. S. cerevisiae TIM10 strain growth, BacTiter-Glo luminescence, 24 h. AID 463195. inhibition, % at 10 µM;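 active = inhibition of 40% or more at the single tested concentration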;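 note: wild-type TIM10 isogenic control strain grown at permissive 25 °C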
# tim10-1 inh: growth inhibitors of tim10-1 mutant yeast | 2.2% of 330,000 active | S. cerevisiae tim10-1 ts strain growth, BacTiter-Glo, 24 h | inhibition, % at 20 µM;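 active = inhibition of at least 40%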;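 note: mutant grown at 25 °C; 0% = DMSO wells with yeast and 100% = wells holding no yeast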
# tim10 confirm: confirmation of TIM10 yeast growth inhibitors; shares compounds with TIM10 inh; S. cerevisiae tim10 strain growth, BacTiter-Glo luminescence, 24 h; inhibition, % at 10 µM; 63% of 4,600 active; AID 463215;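 active = inhibition of yeast growth at or above a set limit in either of two replicates at 10 µM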;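 note: this counterscreen used the strain with wild-type TIM10; 0% = yeast with DMSO and 100% = medium wells lacking yeast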
# Starred values were filed as active, the others as inactive; ? = inconclusive; . = no result shown.
SMILES,PfHsp90 yeast 2,NALP3 yeast inh,tim23-1 inh,TIM10 inh,tim10-1 inh,tim10 confirm
CC(C)CCOP(=O)(c1ccc(N(C)C)cc1)C(O)c1ccccc1F (stereo not drawn),3.1,5.7,28.8,50.1*,32.4,41.4*
COc1ccccc1CNC(=O)N1CCN(c2ccccc2C)CC1,-48.1,17.3,17.9,-12.2,18.0,.
Cc1cc(N2CCOCC2)n2nc(C)c(-c3ccccc3)c2n1,-116.8,11.6,38.2,6.5,29.1,.
N#Cc1cn(Cc2ccco2)c(=O)[nH]c1=O,2.7,.,.,.,.,.
Cc1ccc(C(=O)C[n+]2cc(-c3ccc(C)cc3)n3c2CCCCC3)cc1,12.6,6.8,19.7,46.4*,30.2,15.0
COC(=O)C1=C(C)N(c2ccc(C)cc2)/C(=C/c2cccs2)C1=O,.,-1.8,33.8,42.6*,38.4,31.7*
Cc1ccc(S(=O)(=O)NCCSc2nnnn2-c2cc(C)ccc2C)cc1,-3.9,-0.8,24.3,45.2*,30.2,9.0
O=S1(=O)CCC(NS(=O)(=O)/C=C/c2ccccc2)C1 (stereo not drawn),19.3,2.0,-4.2,2.5,10.9,.
Cc1cc(N/N=C/c2ccccc2O)c2ccccc2n1,-18.8,26.2,31.9,58.9*,28.9,26.6*
CC(NC(=O)COC(=O)c1cc(S(=O)(=O)N2CCOCC2)ccc1F)c1ccccc1 (stereo not drawn),-24.1,16.0,3.6,-5.0,-2.0,.
CCCOP(=O)(c1ccc(N(C)C)cc1)C(O)c1ccc(N(C)C)cc1 (stereo not drawn),10.5,-2.8,1.0,8.5,1.6,.
COC(CNC(=O)c1cn(C)c2ccc(S(=O)(=O)N(C)C3CCCCC3)cc2c1=O)OC,13.4,-11.0,-2.3,5.2,-10.5,.
Cc1nc2ccccc2c(=O)n1NC(=O)Cc1ccc(Br)cc1,.,7.8,2.4,3.5,3.4,.
Nc1nc2ccccc2n1/N=C/c1cccnc1,-8.9,7.6,-34.9,9.6,0.6,.
C/C(CC1CC(COCC(C)C)OC1=O)=N\NC(N)=S (stereo not drawn),15.6,2.3,-9.3,96.4*,13.3,2.0
O=C(CCC(=O)Nc1nnc(C2CCCCC2)s1)NCc1ccccc1,-8.3,8.2,12.2,54.8*,2.3,-3.0
CC(=O)CSc1ncnc2sc3c(c12)CCC(C)C3 (stereo not drawn),-30.2,15.2,37.1,43.2*,39.9,-4.8
Cc1cc2[nH]c3c(c[n+](C)c4ccccc34)c2cc1C,43.6,27.9,47.7,65.9*,38.2,58.5*
O=c1c(-c2nnc(SCc3ccc(Cl)c(Cl)c3)o2)cccn1Cc1ccccc1,-20.7,23.5,42.3,42.9*,33.3,30.1*
CCCCOC(=O)c1ccc(NC(=O)c2ccoc2C)cc1,5.4,19.0,27.0,41.1*,34.3,2.4
Cc1ccc(C)c(OCCC(=O)N2CCN(S(=O)(=O)c3ccc([N+](=O)[O-])cc3)CC2)c1,-1.9,6.6,7.2,53.1*,7.3,-7.7
CN(c1ccccc1)C(c1ccc(F)cc1)c1nnnn1C1CCCC1 (stereo not drawn),.,-3.3,37.2,45.4*,31.8,31.4*
CS(=O)(=O)N(CC(=O)N1CCc2ccccc2C1)c1cccc(Br)c1,-15.9,11.6,23.7,21.3,21.4,.
Clc1ccc2[nH]cc(-c3nnnn3-c3ccccc3)c2c1,.,12.1,21.3,41.7*,28.6,28.9
Cc1cc(N2CCCC2)nc(SCC(=O)c2ccccc2)n1,13.8,34.3,34.3,-3.7,18.4,.
SMILES,PfHsp90 yeast 2,NALP3 yeast inh,tim23-1 inh,TIM10 inh,tim10-1 inh,tim10 confirm
Cc1cc(C)n2nc(C)c(-c3ccccc3)c2n1,-4.6,3.1,14.6,0.9,16.3,.
COc1ccc(/C=N/NC(=S)NCC2CCCO2)cc1 (stereo not drawn),5.5,21.6,33.0,44.4*,31.0,20.5
Cc1[nH]c(=S)sc1Cc1ccc(Cl)c(Cl)c1,.,-25.7,18.1,41.7*,28.2,-12.6
CC1CC(C)(C)N(C(=O)CN2CCN(C)CC2)c2ccccc21 (stereo not drawn),6.7,12.2,17.2,8.2,26.2,.
O=C(Cn1cnc2ccccc2c1=O)c1ccccc1,0.0,0.6,12.2,-6.8,-14.7,.
NNc1nc(Nc2ccccc2)nc(N2CCCCC2)n1,3.1,12.0,36.8,40.9*,32.3,6.5
Cc1ccc(NC(=O)COC(=O)c2ccc(CN3CCCC3=O)cc2)c(Cl)c1,-5.9,14.3,6.6,9.3,8.4,.
CCOc1ccc2nc(SCC(=O)NCc3ccc(S(N)(=O)=O)cc3)[nH]c2c1,10.5,10.2,-6.3,-3.9,-3.9,.
Cc1ccc(/C=C/C(=O)NN2CCN(C)CC2)cc1,-3.0,10.0,-19.0,-8.4,-3.6,.
CCCc1c(C)c(C#N)c2nc3ccccc3n2c1NCCCN1CCOCC1,.,11.1,3.3,-6.6,21.4,.
Cc1c(Cl)cccc1NC(=S)NCCC(C)C,8.5,-16.2,23.1,49.2*,29.3,34.1*
Cc1nc(Nc2c(Cl)cccc2Cl)sc1C(=O)Nc1ccccc1,-14.8,1.0,34.9,44.5*,36.2,30.6
Cc1ccc(Cl)cc1N1CCN(C(=O)c2ccc3nc[nH]c3c2)CC1,-5.9,13.3,39.7,47.9*,31.1,36.6*
O=C(COc1cccc(NC(=O)c2ccccc2)c1)c1ccc(F)cc1,-28.8,17.0,8.3,41.6*,-4.8,33.9*
O=C(Nc1ccccc1OC(F)F)c1ccc(S(=O)(=O)N2CCOCC2)cc1,-1.5,18.8,19.2,20.7,23.8,.
COc1ccc(CN=Cc2[nH]c3ccc(Br)c(Cl)c3c2O)cc1,9.8,15.9,13.7,41.3*,9.9,18.6
O=C(Nc1ccc(Cl)cc1)C1(S(=O)(=O)c2ccccc2)CC1,-9.8,47.8,11.3,-21.8,-21.8,.
COc1ccc(-c2cn[nH]c2-c2ccc(OCc3ccc(F)cc3)cc2O)cc1OC,7.9,2.8,22.5,40.1*,30.9,33.5*
COc1ccc(/C=N/NC(=O)c2cc(C34CC5CC(CC(C5)C3)C4)[nH]n2)cc1OC,1.2,8.1,37.8,25.6,27.7,.
CNC(=O)c1ccc(Nc2nc(-c3ccccc3)nc3ccccc23)cc1,-7.8,9.4,30.3,40.0*,29.7,28.0
O=C(N/N=C/C1C(c2ccccc2)C1(Cl)Cl)c1cccc(Cl)c1 (stereo not drawn),-18.1,11.4,44.4,40.2*,36.7,12.4
Cc1c(N)cc(S(=O)(=O)O)cc1NC(=O)c1cccc([N+](=O)[O-])c1,-0.5,.,.,.,.,.
Cc1nn(Cc2ccc(Cl)cc2)c(=O)n1N(C)c1ncc(C(F)(F)F)cc1Cl,-2.6,13.5,5.3,55.4*,39.9,-1.1
Oc1cc(OCc2ccccc2)ccc1-c1[nH]ncc1-c1ccccc1,105.0*,29.3,30.1,49.9*,-25.2,45.9*
CCC(=O)Nc1ccc2c(c1)C(=O)c1ccccc1C2=O,-0.2,30.8,36.1,42.0*,34.6,28.3

# Assay outcomes deposited in PubChem BioAssay by several laboratories.
